# Laboratory results: PubChem BioAssay (EPA / NIEHS)
# Values joined by “and” are separate entries in the source; they are usually repeats but may differ in a detail not shown here. Equal entries are not always repeated. Some compounds were tested as several samples or in several runs, with calls that do not always agree. Active and inactive are the calls of the source. Rule for the calls: active = hit-call score of the fitted dose curve at least 0.9, where 1 is the maximum; inactive = score below 0.9.
# Key:
# [1] = read-out: Urokinase-type plasminogen activator receptor (uPAR), PLAUR (gene 5329); assay: BSK_CASM3C_uPAR: BioMAP Diversity Plus: CASM3C Assay for Urokinase-type plasminogen activator receptor (uPAR) Biomarker Activity (AID 2283054); details: primary human coronary artery smooth muscle cells; actives raise or lower the signal;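 note: cell-surface uPAR protein level quantified by ELISA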
# [2] = read-out: Vascular cell adhesion molecule 1 (VCAM1), VCAM1 (gene 7412); assay: BSK_CASM3C_VCAM1: BioMAP Diversity Plus: CASM3C Assay for Vascular cell adhesion molecule 1 (VCAM1) Biomarker Activity (AID 2283055); details: primary human coronary artery smooth muscle cells; actives raise or lower the signal;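 note: VCAM-1 protein level quantified by ELISA on the cells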
# [3] = read-out: Collagen III, COL3A1 (gene 1281); assay: BSK_hDFCGF_CollagenIII: BioMAP Diversity Plus: hDFCGF Assay for Collagen III Biomarker Activity (AID 2283056); details: primary human foreskin fibroblasts; actives raise or lower the signal
# Procedure, shortened: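 ELISA readout of Collagen III in human dermal (foreskin) fibroblasts, taken 24 h post-treatment. Gain or loss relative to DMSO vehicle fitted in both directions.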
# [4] = read-out: Epidermal growth factor receptor (EGFR), EGFR (gene 1956); assay: BSK_hDFCGF_EGFR: BioMAP Diversity Plus: hDFCGF Assay for Epidermal growth factor receptor (EGFR) Biomarker Activity (AID 2283057); details: primary human foreskin fibroblasts; actives raise or lower the signal
# Procedure, shortened: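 Measured by ELISA: EGFR levels on primary human foreskin fibroblasts 24 h after chemical treatment, analysed relative to DMSO with bidirectional fitting.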
# [5] = read-out: Interleukin-8 (IL8), CXCL8 (gene 3576); assay: BSK_hDFCGF_IL8: BioMAP Diversity Plus: hDFCGF Assay for Interleukin-8 (IL8) Biomarker Activity (AID 2283058); details: primary human foreskin fibroblasts; actives raise or lower the signal
# Procedure, shortened: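 IL-8 levels read by ELISA at 24 hours after dosing human skin fibroblast cultures. Parallel SRB staining assessed overt cytotoxicity, and gain or loss of signal was fitted against DMSO control.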
# [6] = BSK_hDFCGF_Proliferation: Cell Proliferation Assessment in the BioMAP Diversity Plus: hDFCGF Assay (AID 2283059); details: primary human foreskin fibroblasts;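 note: curves fitted for both rise and fall of signal versus DMSO baseline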
# Procedure, shortened: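 Sub-confluent human foreskin fibroblast cultures receive test chemical […]. Relative cell number is quantified by sulforhodamine B staining (0.1%, after 10% TCA fixation) at 560 nm, with bidirectional fitting referenced to DMSO.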
# [7] = read-out: Macrophage colony-stimulating factor (MCSF), CSF1 (gene 1435); assay: BSK_hDFCGF_MCSF: BioMAP Diversity Plus: hDFCGF Assay for Macrophage colony-stimulating factor (MCSF) Biomarker Activity (AID 2283060); details: primary human foreskin fibroblasts; actives raise or lower the signal
# Procedure, shortened: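 M-CSF levels read by ELISA at 24 h post-dosing in human skin fibroblasts. Parallel cultures stained with SRB assessed cytotoxicity at the same time point; response fitted in both directions against the DMSO baseline.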
# [8] = BSK_hDFCGF_SRB: Viability Assessment in the BioMAP Diversity Plus: hDFCGF Assay (AID 2283061); details: primary human foreskin fibroblasts;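 note: cells exposed to compound for 24 h before the read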
# Procedure, shortened: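 Viability was read as total protein: after 10% TCA fixation, wells were stained with 0.1% sulforhodamine B and read at 560 nm. Primary human foreskin fibroblasts were dosed for 24 h, with bidirectional fitting versus DMSO.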
# [9] = read-out: TIMP metallopeptidase inhibitor 1 (TIMP1), TIMP1 (gene 7076); assay: BSK_hDFCGF_TIMP1: BioMAP Diversity Plus: hDFCGF Assay for TIMP metallopeptidase inhibitor 1 (TIMP1) Biomarker Activity (AID 2283062); details: primary human foreskin fibroblasts; actives raise or lower the signal
# Procedure, shortened: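 TIMP-1 measured by ELISA 24 h after chemical dosing of primary human skin fibroblasts, with gain or loss fitted relative to DMSO. Parallel SRB staining (560 nm) monitored overt cytotoxicity.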
# [10] = read-out: Monokine induced gamma interferon (MIG), CXCL9 (gene 4283); assay: BSK_hDFCGF_MIG: BioMAP Diversity Plus: hDFCGF Assay for Monokine induced gamma interferon (MIG) Biomarker Activity (AID 2283063); details: primary human foreskin fibroblasts; actives raise or lower the signal
# Procedure, shortened: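 Human primary foreskin fibroblasts in the hDFCGF system, exposed to test chemical for 24 h; MIG measured by ELISA. Bidirectional curve fitting against DMSO negative control as activity baseline.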
SMILES,outcome [1],outcome [2],outcome [3],outcome [4],outcome [5],outcome [6],outcome [7],outcome [8],outcome [9],outcome [10],AC50 [2],AC50 [6],AC50 [10],AC50 [1],AC50 [3],AC50 [4],AC50 [5],AC50 [7],AC50 [8],AC50 [9]
c1cc2c3c(cccc3c1)CC2,inactive,inactive,inactive,inactive,inactive,inactive,inactive,inactive,inactive,inactive,–,–,–,–,–,–,–,–,–,–
COCCOCCO,inactive,inactive,inactive,inactive,inactive,inactive,inactive,inactive,inactive,inactive,–,–,–,–,–,–,–,–,–,–
Cc1ccc(O)cc1C,inactive,inactive,inactive,inactive,inactive,inactive,inactive,inactive,inactive,inactive,–,–,–,–,–,–,–,–,–,–
OCC(F)(F)OC(F)(F)C(F)(F)OC(F)(F)C(F)(F)OC(F)(F)F,inactive,inactive,inactive,inactive,inactive,–,inactive,inactive,inactive,–,30 µM (active),11.6 µM (active) and 15.8 µM (active),16 µM (active) and 14.7 µM (active),–,–,–,–,–,–,–
c1ccc2c(c1)sc1ccccc12,inactive,inactive,inactive,inactive,inactive,inactive,inactive,inactive,inactive,inactive,–,–,–,–,–,–,–,–,–,–
O=c1ssc(Cl)c1Cl,–,–,–,–,–,–,–,–,–,–,4.48 µM (active),577 nM (active),5.86 µM (active),6.83 µM (active),8.15 µM (active),3.16 µM (active),13.1 µM (active),3.29 µM (active),2.71 µM (active),2.65 µM (active)
CCN(CC)c1ccccc1,inactive,inactive,inactive,inactive,inactive,inactive,inactive,inactive,inactive,inactive,–,–,–,–,–,–,–,–,–,–
OCC(F)(F)OC(F)(F)C(F)(F)OC(F)(F)C(F)(F)OC(F)(F)CO,inactive,inactive,inactive,inactive,inactive,–,inactive,inactive,inactive,–,–,4.15 µM (active) and 36.9 µM (active),16.8 µM (active) and 23.2 µM (active),–,14.9 µM (active),–,–,14 µM (active),5.95 µM (active),–
CC(C)(C)c1ccccc1OP(=O)(Oc1ccccc1)Oc1ccccc1,inactive,–,–,–,inactive,–,–,–,–,inactive,18.7 µM (active),15600 nM (active),–,–,2.83 µM (active),13.5 µM (active),–,20 µM (active),25 µM (active),20 µM (active)
O=C(O)C(F)(F)OC(F)(F)C(F)(F)OC(F)(F)F,inactive,inactive,inactive,inactive,inactive,inactive,inactive,inactive,inactive,inactive,–,–,–,–,–,–,–,–,–,–
c1nc[nH]n1,inactive,inactive,inactive,inactive,inactive,inactive,inactive,inactive,inactive,inactive,–,–,–,–,–,–,–,–,–,–
CCC1(c2ccccc2)C(=O)N=C(O)NC1=O (configuration not stated),inactive,inactive,inactive,inactive,inactive,inactive,inactive,inactive,inactive,inactive,–,–,–,–,–,–,–,–,–,–
CCOP(=S)(OCC)SCn1nnc2ccccc2c1=O,inactive,inactive,inactive,inactive,inactive,inactive,–,inactive,inactive,inactive,–,–,–,–,–,–,–,20 µM (active),–,–
CCOC(=O)c1ccccc1C(=O)OCC,inactive,inactive,inactive,inactive,inactive,inactive,inactive,inactive,inactive,inactive,–,–,–,–,–,–,–,–,–,–
C=CC(=O)OCC(F)(F)C(F)F,inactive,–,–,inactive,–,–,–,inactive,–,–,23.9 µM (active) and 21.1 µM (active),30 µM (active) and 39.7 µM (active),36.7 µM (active) and 38.4 µM (active),–,994 nM (active) and 23.9 µM (active),–,49.8 µM (active) and 48.3 µM (active),22.8 µM (active) and 23 µM (active),–,30 µM (active) and 31.7 µM (active)
c1ccc2c(c1)Nc1ccccc1S2,inactive,inactive,inactive,inactive,inactive,–,–,inactive,inactive,inactive,–,30400 nM (active),–,–,–,–,–,9.32 µM (active),–,–
N#Cc1c(-c2ccc(Cl)cc2)[nH]c(C(F)(F)F)c1Br,–,–,–,inactive,inactive,–,–,–,–,–,30.1 µM (active),731 nM (active),20 µM (active),0.773 µM (active),0.0161 µM (active),–,–,0.0566 µM (active),3.97 µM (active),6.18 µM (active)
O=[N+]([O-])c1ccc(Cl)c(Cl)c1,inactive,inactive,inactive,inactive,inactive,inactive,inactive,inactive,inactive,inactive,–,–,–,–,–,–,–,–,–,–
CC(C)Nc1ccc(Nc2ccccc2)cc1,–,–,–,inactive,–,–,–,–,–,–,27.5 µM (active),464 nM (active),6.46 µM (active),32.9 µM (active),8.09 µM (active),–,14 µM (active),6.38 µM (active),6.01 µM (active),6.56 µM (active)
CC(C)(C)OOC(C)(C)C,inactive,inactive,inactive,inactive,inactive,inactive,inactive,inactive,inactive,inactive,–,–,–,–,–,–,–,–,–,–
CCCCc1ccccc1,inactive,inactive,inactive,inactive,inactive,inactive,inactive,inactive,inactive,inactive,–,–,–,–,–,–,–,–,–,–

SMILES,outcome [1],outcome [2],outcome [3],outcome [4],outcome [5],outcome [6],outcome [7],outcome [8],outcome [9],outcome [10],AC50 [2],AC50 [6],AC50 [10],AC50 [1],AC50 [3],AC50 [4],AC50 [5],AC50 [7],AC50 [8],AC50 [9]
CCCCN(CCCC)N=O,inactive,inactive,inactive,inactive,inactive,inactive,inactive,inactive,inactive,inactive,–,–,–,–,–,–,–,–,–,–
CCNc1nc(Cl)nc(NC(C)(C)C)n1,inactive,inactive,inactive,inactive,inactive,inactive,inactive,inactive,inactive,inactive,–,–,–,–,–,–,–,–,–,–
O=C(O)C(F)(F)C(F)(F)C(=O)O,inactive,inactive,inactive,inactive,inactive,inactive,inactive,inactive,inactive,inactive,–,220 nM (active),14.1 µM (active),–,–,–,–,–,–,–
COC(=O)C(F)(F)C(F)(F)OC(F)(C(F)(F)F)C(F)(F)OC(F)=C(F)F (configuration not stated),inactive,inactive,inactive,inactive,inactive,inactive,inactive,inactive,inactive,inactive,–,5810 nM (active),–,–,–,–,–,–,–,–
ClC(Cl)(Cl)c1ccccc1,inactive,inactive,inactive,inactive,inactive,inactive,inactive,inactive,inactive,inactive,–,–,–,–,–,–,–,–,–,–
CCOP(=S)(OCC)SCSc1ccc(Cl)cc1,inactive,–,inactive,inactive,inactive,inactive,–,inactive,inactive,inactive,1.6 µM (active),–,–,–,–,–,–,14.4 µM (active),–,–
CCOP(=S)(Oc1ccc([N+](=O)[O-])cc1)c1ccccc1 (configuration not stated),inactive,inactive,–,inactive,inactive,–,–,inactive,inactive,inactive,–,6370 nM (active),–,–,8.08 µM (active),–,–,7.24 µM (active),–,–
OCC(F)(F)OC(F)(F)C(F)(F)OC(F)(F)CO,inactive,inactive,inactive,inactive,inactive,inactive,inactive,inactive,inactive,inactive,–,–,–,–,–,–,–,–,–,–
CC(Cc1ccc(OCC(=O)O)cc1)NCC(O)c1csc(C(F)(F)F)n1 (configuration not stated),inactive,inactive,inactive,inactive,inactive,inactive,inactive,inactive,inactive,inactive,–,–,–,–,–,–,–,–,–,–
ClC1=C(Cl)C2(Cl)C3C(Cl)C(Cl)CC3C1(Cl)C2(Cl)Cl (configuration not stated),inactive,–,–,inactive,–,–,–,–,–,–,25.4 µM (active),6970 nM (active),9.26 µM (active),–,6.06 µM (active),–,10.8 µM (active),5.82 µM (active),7.71 µM (active),8.69 µM (active)
O=C(O)C(F)(F)OC(F)(F)C(F)(F)OC(F)(F)C(=O)O,inactive,inactive,inactive,inactive,inactive,inactive,inactive,inactive,inactive,inactive,–,–,–,–,–,–,–,–,–,–
COP(N)(=S)OC,inactive,inactive,inactive,inactive,inactive,inactive,inactive,inactive,inactive,inactive,–,–,–,–,–,–,–,–,–,–
CCC(C)(C)c1ccc(O)cc1,inactive,inactive,inactive,inactive,inactive,inactive,inactive,inactive,inactive,inactive,–,–,–,–,–,–,–,–,–,–
O=[N+]([O-])c1ccccc1,inactive,inactive,inactive,inactive,inactive,inactive,inactive,inactive,inactive,inactive,–,–,–,–,–,–,–,–,–,–
COP(=O)(O)OC,inactive,inactive,inactive,inactive,inactive,inactive,inactive,inactive,inactive,inactive,–,–,–,–,–,–,–,–,–,–
Cc1ccc(N)cc1N,inactive,inactive,inactive,inactive,inactive,inactive,inactive,inactive,inactive,inactive,–,–,–,–,–,–,–,–,–,–
NC(=O)C(F)(F)C(F)(F)F,inactive,inactive,inactive,inactive,inactive,inactive,inactive,inactive,inactive,inactive,–,–,–,–,–,–,–,–,–,–
CC(Cl)CN(C)C (configuration not stated),–,inactive,inactive,inactive,inactive,inactive,inactive,inactive,inactive,inactive,–,–,–,0.177 µM (active),–,–,–,–,–,–
OCC1CO1 (configuration not stated),inactive,inactive,inactive,inactive,inactive,inactive,inactive,inactive,inactive,inactive,–,–,–,–,–,–,–,–,–,–
CC(Cl)(Cl)C(=O)O,inactive,inactive,inactive,inactive,inactive,–,inactive,inactive,inactive,inactive,–,148 nM (active),–,–,–,–,–,–,–,–
